Target: Bromodomain-containing protein 4 (Homo sapiens) (UniProt O60885)
Conditions: Compound concentration 20.0 uM, Protein concentration 2.0 uM, Result type QC Liability

Row | SMILES | ΔTm
1 | C[C@H](CCC(=O)O)[C@H]1CC[C@H]2[C@@H]3CC[C@@H]4C[C@H](O)CC[C@]4(C)[C@H]3CC[C@]12C | -7.72 °C
2 | C[C@H](CCC(=O)O)[C@H]1CC[C@H]2[C@@H]3[C@@H](O)C[C@@H]4C[C@H](O)CC[C@]4(C)[C@H]3CC[C@]12C | -2.97 °C
3 | CNC(=O)c1cc(C(=O)NC2CC2)cn(Cc2ccccc2)c1=O | -1.08 °C
4 | CO[C@@H](C)CN1CC[C@]2(C)c3cc(O)ccc3C[C@H]1C2(C)C | -1.9 °C
5 | CCCn1cc(-c2cc(C3C(=O)N(CC)c4ccc(C(F)(F)F)cc4N(c4ccccc4)C3=O)cc(OC)c2O)cn1 (configuration not stated) | 1.56 °C
6 | C[C@@H](CN1CC[C@@]2(C)c3cccc(O)c3C[C@@H]1C2(C)C)OCc1ccccc1 | -0.17 °C
7 | C=CC(=O)N1CCC[C@@H](n2nc(-c3ccc(Oc4ccccc4)cc3)c3c(N)ncnc32)C1 | -4.44 °C

— ChEMBL document CHEMBL5308504, “Tm Shift (DSF) assay results for EUbOPEN Chemogenomics Library” (2023)
